Some targets named below: RELARELA (p65 homodimer) (Homo sapiens, UniProt Q04206 1-307); p50p50 homodimer (Homo sapiens, UniProt P19838 7-356); RELB subunit;p50 subunit (Homo sapiens;Homo sapiens, UniProt Q01201;P19838 120-401;7-356).
Common to all, as to assay: protein binding microarray; high values mean tight binding
Holding throughout (conditions): dsDNA, one strand shown

Another experiment deals with T1, p52p52 homodimer (Homo sapiens, UniProt Q00653 4-332).
T1 sequence: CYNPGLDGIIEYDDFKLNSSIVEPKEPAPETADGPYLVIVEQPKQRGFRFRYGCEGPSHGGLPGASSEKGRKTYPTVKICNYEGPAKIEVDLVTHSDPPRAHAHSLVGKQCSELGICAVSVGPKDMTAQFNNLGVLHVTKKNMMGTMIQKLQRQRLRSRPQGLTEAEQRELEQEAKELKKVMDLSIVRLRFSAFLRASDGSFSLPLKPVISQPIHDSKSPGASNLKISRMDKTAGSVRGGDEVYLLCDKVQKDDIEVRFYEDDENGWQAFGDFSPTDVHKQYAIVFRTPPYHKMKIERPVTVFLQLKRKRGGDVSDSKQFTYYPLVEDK

Experiment [1] has as its target RELA (p65) subunit of heterodimer;p50 subunit (Homo sapiens;Homo sapiens, UniProt Q04206;P19838 1-307;7-356).
In experiment [2] the target is RELA (p65) subunit of heterodimer;p52 subunit (Homo sapiens;Homo sapiens, UniProt Q04206;Q00653 1-307;4-332).
In another experiment the target is T2, RELB subunit;p52 subunit (Homo sapiens;Homo sapiens, UniProt Q01201;Q00653 120-401;4-332).
T2 sequence 1: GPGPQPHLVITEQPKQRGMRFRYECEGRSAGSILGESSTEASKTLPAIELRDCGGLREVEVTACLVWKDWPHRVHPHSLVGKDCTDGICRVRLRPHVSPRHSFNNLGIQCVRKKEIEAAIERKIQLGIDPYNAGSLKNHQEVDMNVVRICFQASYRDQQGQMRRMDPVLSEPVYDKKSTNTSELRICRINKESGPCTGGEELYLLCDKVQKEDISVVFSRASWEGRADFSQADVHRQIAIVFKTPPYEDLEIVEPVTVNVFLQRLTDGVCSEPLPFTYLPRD
T2 sequence 2: T1 sequence

The target in experiment [3] is C-Rel subunit;p50 subunit (Homo sapiens;Homo sapiens, UniProt Q04864;P19838 1-285;7-356).
Experiment [4] deals with T3, C-Rel subunit;p52 subunit (Homo sapiens;Homo sapiens, UniProt Q04864;Q00653 1-285;4-332).
T3 sequence 1: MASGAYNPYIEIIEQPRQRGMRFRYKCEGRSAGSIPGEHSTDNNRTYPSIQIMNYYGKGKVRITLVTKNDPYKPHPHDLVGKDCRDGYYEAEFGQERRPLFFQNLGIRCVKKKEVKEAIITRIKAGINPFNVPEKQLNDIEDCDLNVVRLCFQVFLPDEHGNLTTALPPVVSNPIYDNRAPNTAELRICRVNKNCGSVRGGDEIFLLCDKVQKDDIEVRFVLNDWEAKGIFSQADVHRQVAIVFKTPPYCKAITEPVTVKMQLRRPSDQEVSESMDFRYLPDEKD
T3 sequence 2: T1 sequence

p50p50 homodimer, sequence (P19838 7-356): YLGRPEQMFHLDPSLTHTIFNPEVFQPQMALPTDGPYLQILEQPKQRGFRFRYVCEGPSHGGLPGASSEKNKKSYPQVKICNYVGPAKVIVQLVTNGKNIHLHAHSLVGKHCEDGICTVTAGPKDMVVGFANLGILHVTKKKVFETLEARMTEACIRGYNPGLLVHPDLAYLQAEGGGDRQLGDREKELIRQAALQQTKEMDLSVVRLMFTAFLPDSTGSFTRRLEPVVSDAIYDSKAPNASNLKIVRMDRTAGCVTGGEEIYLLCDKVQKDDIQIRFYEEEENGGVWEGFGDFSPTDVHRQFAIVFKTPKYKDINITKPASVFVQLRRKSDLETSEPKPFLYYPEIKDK
RELA (p65) subunit of heterodimer;p50 subunit, sequence (Q04206 1-307, chain 1 of 2): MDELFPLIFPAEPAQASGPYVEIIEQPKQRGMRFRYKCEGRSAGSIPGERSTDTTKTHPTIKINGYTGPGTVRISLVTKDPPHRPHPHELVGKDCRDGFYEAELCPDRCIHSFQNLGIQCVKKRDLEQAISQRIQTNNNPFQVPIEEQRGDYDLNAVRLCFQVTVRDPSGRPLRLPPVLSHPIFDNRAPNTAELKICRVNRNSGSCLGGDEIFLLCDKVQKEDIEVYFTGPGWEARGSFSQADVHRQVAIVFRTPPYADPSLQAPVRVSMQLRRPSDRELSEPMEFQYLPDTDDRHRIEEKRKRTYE
RELA (p65) subunit of heterodimer;p50 subunit, sequence (P19838 7-356, chain 2 of 2): as the sequence (P19838 7-356) above
RELARELA (p65 homodimer), sequence (Q04206 1-307): as the sequence (Q04206 1-307, chain 1 of 2) above

For GAAGTTTCCCC, the binding signal with RELARELA (p65 homodimer) worked out at 2.24 z-score; with p50p50 homodimer, 1.35 z-score; with p52p52 homodimer, 2 z-score; in [1], 2.3 z-score; in [2], 1.99 z-score; with RELB subunit;p50 subunit it was 2.19 z-score. For the same sequence, the values for the binding signal (in the experiment with RELB subunit;p52 subunit; in [3]; in [4]) were 2.19 z-score, 1.89 z-score and 1.71 z-score, respectively.
In the case of CGAAACCCCCT, the binding signal with RELARELA (p65 homodimer) is 0.503 z-score; in the experiment with p50p50 homodimer, 1.69 z-score; with p52p52 homodimer it was 2 z-score; in experiment [1], 2.24 z-score; in [2] it was 2.14 z-score; with RELB subunit;p50 subunit it was 2.22 z-score. Besides, the binding signal with RELB subunit;p52 subunit is 2.21 z-score; in [3] it was 1.52 z-score; in [4] it was 2.21 z-score.
As to AAAGGAGTCCC, the binding signal with RELARELA (p65 homodimer) turned out to be 0.141 z-score; with p50p50 homodimer, 0.939 z-score; with p52p52 homodimer, 0.569 z-score; in [1], 0.732 z-score; in [2], 0.431 z-score; with RELB subunit;p50 subunit it was 0.907 z-score. The binding signal with RELB subunit;p52 subunit was 0.607 z-score; in experiment [3], 0.81 z-score; in experiment [4], 0.405 z-score.
As for CAGGATATCCC, the binding signal with RELARELA (p65 homodimer) is 0.644 z-score; with p50p50 homodimer, -0.266 z-score; with p52p52 homodimer it was -0.111 z-score; in experiment [1], -0.14 z-score; in experiment [2], -0.0926 z-score; with RELB subunit;p50 subunit, -0.231 z-score. The figures for the binding signal (with RELB subunit;p52 subunit; in experiment [3]; in experiment [4]) were -0.211 z-score, -0.116 z-score and -0.032 z-score, respectively.
As to CGGTGGTTCCT, the binding signal with RELARELA (p65 homodimer) worked out at 0.0744 z-score; with p50p50 homodimer, 0.731 z-score; in the experiment with p52p52 homodimer, 1.05 z-score; in experiment [1], 0.41 z-score; in [2] it was 0.701 z-score; in the experiment with RELB subunit;p50 subunit, 0.293 z-score. Besides, the binding signal is 0.552 z-score in the experiment with RELB subunit;p52 subunit, -0.0201 z-score in [3] and 0.719 z-score in [4].
GAAGAGCCCCT: the binding signal with RELARELA (p65 homodimer) is -0.596 z-score; in the experiment with p50p50 homodimer it was 1 z-score; with p52p52 homodimer, 0.626 z-score; in experiment [1], 0.604 z-score; in experiment [2], 0.773 z-score; with RELB subunit;p50 subunit it was 0.554 z-score. Also, the binding signal with RELB subunit;p52 subunit is 0.833 z-score; in [3], 0.202 z-score; in experiment [4], 0.429 z-score.
Turning to CAAGTGGCCCT, the binding signal was -1.09 z-score with RELARELA (p65 homodimer); -1.71 z-score with p50p50 homodimer; -0.67 z-score in the experiment with p52p52 homodimer; -0.961 z-score in experiment [1]; -0.801 z-score in experiment [2]; -0.596 z-score with RELB subunit;p50 subunit. Besides, the values for the binding signal (with RELB subunit;p52 subunit; in experiment [3]; in experiment [4]) were -0.32 z-score, -1.14 z-score and -0.793 z-score, respectively.
Turning to AAGGTATTCCT, the binding signal in the experiment with RELARELA (p65 homodimer) is -0.0185 z-score; with p50p50 homodimer, -0.222 z-score; with p52p52 homodimer, -0.0124 z-score; in [1] it was -0.477 z-score; in experiment [2], -0.138 z-score; with RELB subunit;p50 subunit it was -0.322 z-score. The binding signal with RELB subunit;p52 subunit was -0.266 z-score; in experiment [3], -0.255 z-score; in [4], -0.012 z-score.
As for AGAAAAGCCCC, the binding signal with RELARELA (p65 homodimer) was found to be 1.13 z-score; in the experiment with p50p50 homodimer, 0.938 z-score; with p52p52 homodimer, 2.07 z-score; in [1] it was 1.57 z-score; in [2], 1.76 z-score; with RELB subunit;p50 subunit, 1.77 z-score. For the same sequence, the binding signal was 1.57 z-score with RELB subunit;p52 subunit, 0.96 z-score in experiment [3] and 1.65 z-score in [4].
As for AGGGATCTCCC, the binding signal with RELARELA (p65 homodimer) came out at 1.05 z-score; with p50p50 homodimer, 0.595 z-score; with p52p52 homodimer it was 2.05 z-score; in experiment [1], 1.2 z-score; in experiment [2], 1.32 z-score; in the experiment with RELB subunit;p50 subunit it was 1.27 z-score. Further, the results for the binding signal (with RELB subunit;p52 subunit; in experiment [3]; in [4]) were 1.12 z-score, 0.678 z-score and 1.36 z-score, respectively.
As for GAAGGGACCCC, the binding signal is -0.812 z-score with RELARELA (p65 homodimer); 0.244 z-score with p50p50 homodimer; 0.629 z-score in the experiment with p52p52 homodimer; -0.173 z-score in experiment [1]; 0.512 z-score in [2]; 0.268 z-score in the experiment with RELB subunit;p50 subunit. In addition, the binding signal is 0.639 z-score with RELB subunit;p52 subunit, -0.159 z-score in [3] and 0.296 z-score in experiment [4].
Regarding CAAGGTTCCCC, the binding signal with RELARELA (p65 homodimer) is 0.544 z-score; with p50p50 homodimer, 1.15 z-score; with p52p52 homodimer, 1.29 z-score; in experiment [1], 1.68 z-score; in [2] it was 1.31 z-score; in the experiment with RELB subunit;p50 subunit, 1.5 z-score. Moreover, the values for the binding signal (with RELB subunit;p52 subunit; in experiment [3]; in experiment [4]) were 1.58 z-score, 1.36 z-score and 1.06 z-score, respectively.
Consider CGAGTTATCCT, for which the binding signal was -0.476 z-score with RELARELA (p65 homodimer); -1.24 z-score in the experiment with p50p50 homodimer; -0.637 z-score with p52p52 homodimer; -1.02 z-score in experiment [1]; -0.873 z-score in experiment [2]; -1.13 z-score with RELB subunit;p50 subunit. The results for the binding signal (with RELB subunit;p52 subunit; in experiment [3]; in experiment [4]) were -0.889 z-score, -1.27 z-score and -0.871 z-score, respectively.
Regarding AGATTTATCCC, the binding signal with RELARELA (p65 homodimer) was -0.076 z-score; in the experiment with p50p50 homodimer, -0.338 z-score; in the experiment with p52p52 homodimer, -0.0792 z-score; in [1] it was -0.321 z-score; in experiment [2], -0.11 z-score; in the experiment with RELB subunit;p50 subunit it was -0.291 z-score. Further, the results for the binding signal (with RELB subunit;p52 subunit; in experiment [3]; in experiment [4]) were -0.135 z-score, 0.062 z-score and -0.0889 z-score, respectively.
Take CAGATAGCCCT: the binding signal is -0.575 z-score in the experiment with RELARELA (p65 homodimer); -1.02 z-score with p50p50 homodimer; -0.544 z-score in the experiment with p52p52 homodimer; -0.662 z-score in [1]; -0.763 z-score in experiment [2]; -0.804 z-score in the experiment with RELB subunit;p50 subunit. In addition, the values for the binding signal (with RELB subunit;p52 subunit; in experiment [3]; in experiment [4]) were -0.675 z-score, -1.23 z-score and -0.828 z-score, respectively.

The values above are taken from article PMC3218832.
